This is one part of a sample in which hits are shown more often than they occur.
Tg IFNy HTS = blocks Toxoplasma gondii growth in the presence of IFN-gamma. Toxoplasma gondii growth in IFN-gamma-treated host cells; hits give low values. activity change, negative = inhibition, % (test concentration not listed). 3.8% of 69,000 active. AID 1259416; in the data active = activity change below about -70%, passing the limit was not always enough;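 note: host cells are HeLa cells infected with Toxoplasma gondii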
* hit, by the source's call; i = inactive; ! = not confirmed by another sample.

SMILES	Tg IFNy HTS
CC(C)N1C2COCC1CN(Cc1nccs1)C2	6
c1cncc(C2CCCN2)c1 (stereo unspecified)	13
Cc1ccc(CN2C[C@H](OCc3ccccn3)[C@@H]3COC[C@@H]32)o1	i
Fc1ccc(C(OCCN2CCN(CCCc3ccccc3)CC2)c2ccc(F)cc2)cc1	14
Cc1ccc(NC(=O)c2cc3cccnc3n(Cc3ccc(Cl)cc3)c2=O)cc1F	64
CCO[C@@H]1CC2CC1CN2Cc1cnn(C)c1 (stereo partly specified)	84
Cc1cc(C)c(NC(=O)c2cc3cccnc3n(Cc3ccccc3)c2=O)c(C)c1	-35
O=C(c1cnccn1)N1C[C@@H](c2cc(F)cc(F)c2)[C@@H]2[C@H]1C1CCN2CC1	-3
C=CCN1CC[C@H]2[C@@H]1CCN2C(=O)c1cc(C)on1	19
O=C1CCC[C@@H]2[C@@H]3CCCN4CCC[C@H](CN12)[C@@H]34	26
CC(=O)O[C@H]1C[C@H](O[C@H]2[C@@H](O)C[C@H](O[C@H]3[C@@H](O)C[C@H](O[C@H]4CC[C@@]5(C)C(CCC6C5C[C@@H](O)[C@]5(C)[C@@H](C7=CC(=O)OC7)CC[C@]65O)C4)O[C@@H]3C)O[C@@H]2C)O[C@H](C)[C@H]1O[C@@H]1O[C@H](CO)[C@@H](O)[C@H](O)[C@H]1O (stereo partly specified)	-73*
O=C(NCc1ccc(Cl)cc1)c1cc2cccnc2n(Cc2ccccc2)c1=O	-66
c1ccc(COC[C@@H]2CCC3C(CCN3Cc3ccoc3)O2)nc1 (stereo partly specified)	-3
Fc1cccnc1O[C@@H]1CC[C@@H]2[C@@H]1OCCN2CC1CCOCC1	-64
CCCCCOc1c(OC)ccc2cc(C(=O)NCc3ccc4c(c3)OCO4)c(=O)[nH]c12	-74*!
COc1ccccc1NC(=O)c1c(O)c2cccnc2n(Cc2ccccc2)c1=O	47
CC(=O)N1C[C@H]2CN(CC3CC3)C[C@@H]2c2ccccc21	i
CN1C[C@@H](NC(=O)c2cscn2)C2OCCCC21 (stereo partly specified)	-3
Cc1cccc(CN2C[C@H]3OCCN(C)[C@H]3C2)n1	2
C[C@H]1OC(O[C@H]2[C@@H](O)CC(O[C@H]3[C@@H](O)C[C@H](O[C@H]4CC[C@]5(C)C6CC[C@]7(C)[C@@H](C8=CC(=O)OC8)[C@@H](O)C[C@]7(O)[C@@H]6CC[C@@H]5C4)O[C@@H]3C)O[C@@H]2C)C[C@H](O)C1O (stereo partly specified)	-73*
C[C@@H]1O[C@@H](O[C@H]2C[C@@H](O)[C@]3(CO)C4C(CC[C@]3(O)C2)[C@@]2(O)CC[C@H](C3=CC(=O)OC3)[C@@]2(C)C[C@H]4O)[C@H](O)[C@H](O)[C@H]1O (stereo partly specified)	-78*
O=C(NCCC(c1ccccc1)c1ccccc1)c1cc2cccnc2n(Cc2ccccc2)c1=O	10
C/C1=C/C[C@@H](/C(C)=C/c2csc(C)n2)OC(=O)C[C@H](O)C(C)(C)C(=O)[C@H](C)[C@@H](O)[C@@H](C)CCC1	-60
CCOC1C2CCC1N(Cc1c(C)noc1C)C2 (stereo unspecified)	1
CN1CC(=O)N(c2cccnc2)CC12CCNC2 (stereo unspecified)	-19
SMILES	Tg IFNy HTS
Fc1ccc(C(OCCN2CCN(C/C=C/c3ccccc3)CC2)c2ccc(F)cc2)cc1	-81*!
O=C(Nc1cccc(F)c1)c1cc2cccnc2n(Cc2ccc(Cl)cc2)c1=O	13
COc1ccc(C2=NCC(=O)N(Cc3nc(-c4ccccc4)oc3C)c3sc4c(c32)CCCC4)cc1	-87*
Cc1nc([C@H]2C[C@@H]3CCN(Cc4c(C)noc4C)C[C@@H]3O2)n[nH]1	4
Cc1ccc(CNC(=O)c2cc3cccnc3n(Cc3ccc(F)cc3)c2=O)cc1	-8
O=C1NC2(CCNCC2)CC1c1ccncc1 (stereo unspecified)	-1
C[C@]12CC[C@H](O)C[C@H]1CC[C@@H]1[C@@H]2C[C@@H](O)[C@]2(C)[C@@H](C3=CC(=O)OC3)CC[C@]12O	-87*
CN1C[C@@H](COCc2cccnc2)[C@]2(CCN(C(=O)N(C)C)C2)C1	1
CC(=O)O[C@@H]1C[C@@]2(C)[C@H](c3ccoc3)C[C@H]3O[C@]32[C@]2(C)C(=O)C(=O)C3C(C)(C)C(=O)C=C[C@]3(C)C12 (stereo partly specified)	-83*
O=C(/C=C/c1ccccc1)C1C(=O)NC23CCCCC2C1c1ccccc1O3 (stereo unspecified)	-64
CNC(=O)Oc1c(Cl)cc(Cl)cc1Cl	20
Fc1cnc(NC2COC3(CCN(Cc4ccccc4)C3)C2)nc1 (stereo unspecified)	-5
COc1ccc(/C=C/C(=O)C2C(=O)N(C)C3(C)CC2c2cc(Br)ccc2O3)cc1OC (stereo unspecified)	-60
CN(C)C(=O)CN1CC2CCC1C2Oc1ccccn1 (stereo unspecified)	74
O=C(Nc1ccccc1Cl)c1c(O)c2cccnc2n(Cc2ccccc2)c1=O	25
c1cncc(CN2CCC3OCCCC3(COCC3CC3)C2)c1 (stereo unspecified)	61
c1nc(N2CCOCC2)nc2c1COCC21CCN(CC2CC2)C1 (stereo unspecified)	-7
CC(C)(O)CN1C[C@H]2CCC[C@@H](CNc3ncccn3)[C@@H]2C1	i
COC1C(O)CC(OC2C(O)CC(OC3C(O)CC(OC4CCC5(C)C(CCC6[C@@H]5CC(O)C5(C)C(C7=CC(=O)OC7)CCC65O)C4)OC3C)OC2C)OC1C (stereo partly specified)	-77*
Cc1cc(CN2C[C@H]3COC[C@H](CC(=O)N(C)C)[C@@H]3C2)no1	6
CN1CCOCC12CCN(c1ncccn1)CC2	57
NC(=O)c1cn(C2OC(CO)[C@H](O)[C@@H]2O)c2ncnc(N)c12 (stereo partly specified)	-83*
O=C(CCc1cccnc1)N1C[C@@H](c2ccccc2)[C@@H]2[C@H]1C1CCN2CC1	0
C#C[C@]1(O)CC[C@H]2[C@@H]3CCC4=CC(=O)CC[C@]4(C)[C@H]3CC[C@@]21C	-16
Cc1cccc(CNC(=O)c2c(O)c3cccnc3n(Cc3ccccc3)c2=O)c1	-119*
SMILES	Tg IFNy HTS
CC(C)NC(=O)CNC(C)Cn1cncn1 (stereo unspecified)	7
CCOC(=O)CN1C[C@H]2OCCN(c3ncc(F)cn3)[C@H]2C1	2
O=[N+]([O-])c1cc([As](=O)(O)O)ccc1O	17
COc1ccc2c(c1)C1(CCN(C(=O)c3cccc4[nH]ccc34)CC1)CC2CC(=O)O (stereo unspecified)	44
COc1cc(C)c(-c2nccn2C(C)c2ccc(C)nc2)cc1C (stereo unspecified)	-14
CC(=O)O[C@@H]1CC2C(C)(C)C(=O)C=C[C@]2(C)C2CC[C@]3(C)C(=CC(=O)O[C@H]3c3ccoc3)[C@@]21C (stereo partly specified)	-88*
Cc1noc(C)c1CN1CC[C@H]2[C@@H]1CCN2CC(=O)N(C)C	4
CN(C)[C@@H]1CN(C(=O)Cc2ccsc2)[C@H]2COC[C@@H]12	32
CCN1C[C@]2(COC(=O)c3ccccc3N3C(=O)C[C@H](C)C3=O)CC[C@H](OC)[C@@]34[C@@H]5C[C@H]6[C@H](OC)[C@@H]5[C@](O)(C[C@@H]6OC)[C@@](O)([C@@H](OC)[C@H]23)[C@@H]14	13
O=C(NCc1ccc2c(c1)OCO2)c1c(O)c2cccnc2n(Cc2ccccc2)c1=O	-77*
C/C(=C\c1csc(C)n1)[C@H]1C[C@@H]2O[C@]2(C)CCC[C@H](C)[C@H](O)[C@@H](C)C(=O)C(C)(C)[C@H](O)CC(=O)O1	-75*
Cc1c(C(=O)N2CCC3(CC2)OCCO3)oc2ccc3c(c12)C(O)CC1(CCCCC1)O3 (stereo unspecified)	-35
Cc1cc(C)cc(NC(=O)c2cc3cccnc3n(Cc3ccccc3F)c2=O)c1	84
C=CC1(O)CCC2C3CC=C4CC(OC(C)=O)CCC4(C)C3CCC21C (stereo unspecified)	-39
